Data taken from PubChem BioAssay AID2216 (Broad Institute, 2009).
Out of some 300,000 compounds screened, about 3,300 (1.1%) were called active. About 6% were inconclusive and are not listed.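 Rule for the calls: active = more than half of the replicate wells show a fall in the fluorescence ratio signal beyond about 16% (limit read from the data, passing the limit was not always enough); inconclusive = exactly half of the replicate wells pass the set limit; inactive = fewer than half of replicates pass the limit.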 For the sample, actives were picked, then their nearest neighbours and some compounds at random.

test system: Ran GTPase (GTP-bound) - importin-beta complex; experiment: disruptors of Ran-importin-beta complex formation – biochemical, FRET, CFP-Ran, YFP-importin-beta, homogeneous, primary screen (AID 2216); conditions: cell-free CFP-Ran/YFP-importin-beta FRET ratio; hits give high values; concentration not given here;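 note: 0% = DMSO wells and 100% = Ran loaded with GDP instead of GTP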

inhibition, active:
CCN(CC)CCN1C(=O)C(=O)/C(=C(/O)c2ccc(OC)c(OC)c2)C1c1ccccn1 (stereo not drawn) 33.8%
COc1cccc(C(=O)c2cc3ccc(O)cc3oc2=O)c1 26.4%
CN1CCN(c2cc(=O)n(-c3ccc(Cl)cc3)c(=O)[nH]2)CC1 31.4%
Cc1nc(Nc2ccccc2F)c2nnn(Cc3ccccc3Cl)c2n1 35.1%
CCCc1nnc(NC(=O)c2cc(OC)cc(OC)c2)s1 162%
CCOC(=O)c1c(NC(=S)Nc2ccccc2)sc2c1CCN(C)C2 70%
Cc1ncc(CO)c(/C=N/NC(=O)c2cccc(S(=O)(=O)N3CCCC3)c2)c1O 38.4%
COc1ccc(C)cc1NC(=O)CSc1ccc(Cl)cc1 27.5%
CCCc1cc(=O)oc2c(C)c(O)c(CN3CCCCC3)cc12 58.6%
C/C(=N\N)c1c(-c2ccccc2)c2cc(Br)ccc2[nH]c1=O 21.4%
COc1cc2c(cc1OC)CN(CC(=O)Nc1ccc(F)cc1)CC2 16.9%
COc1ccc(C2CC(c3cccs3)=NN2c2nc(C)c(C(C)=O)s2)cc1OC (stereo not drawn) 89.5%
COc1ccc(OC)c2sc(NC(=O)C3COc4ccccc4O3)nc12 (stereo not drawn) 18.3%
CC(C)(C)OC(=O)NNc1c2ccccc2nc2ccccc12 45.2%
N#CC1=C(N)Oc2c(sc3ccccc23)C1c1ccco1 (stereo not drawn) 54.7%
Cc1cccc(C2c3[nH]c4ccccc4c3CCN2C(=O)c2cc(-c3cccn3C)n[nH]2)n1 (stereo not drawn) 21.1%
CCCn1nc(NC(=O)C(C)C)c2cc3cc(OC)ccc3nc21 57.9%
CCN(CCCNC(=O)c1ccc2c(c1)NC(=O)CN2C)c1cccc(C)c1 20.7%
CC(C)C1C2=C(CC(C)(C)CC2=O)ON1c1ccccc1 (stereo not drawn) 26.1%

inhibition, inactive:
CC(=O)C12CC(C)=C(C)CC1CC1C3CCC4=CC(=O)CCC4(C)C3CCC12C (stereo not drawn) 1.03%
NC(=O)c1c(NC(=O)c2ccccc2)sc2c1CCCC2 3.77%
CCCCCOc1ccc(CSC2=NCCN2)cc1[N+](=O)[O-] -3.18%
Cn1cccc1-c1nc2ccccc2n1C 3.82%
COc1ccc(OC)c(S(=O)(=O)N2CCCC(C(=O)N3CCC(C(N)=O)CC3)C2)c1 (stereo not drawn) 6.32%
O=C(Nc1cccc2ncccc12)C(Cl)(Cl)Cl -1.34%
COc1ccc(CNC(=O)COC(=O)CCS(=O)(=O)c2ccc(C)cc2)cc1OC 2.29%
O=C(COC(=O)CNS(=O)(=O)c1ccc(F)c(F)c1F)NC1CCCC1 -1.07%
Cc1ccc(C2=C/C(=C\c3cccnc3)C(=O)O2)cc1 8.88%
N=c1oc2ccccc2cc1C(=O)NCc1ccccc1 2.48%
COc1ccc(NC(=O)CSc2nnc(Cc3ccccc3)c(=O)n2N)cc1 -2%
O=C(NNC(=O)c1ccc(-c2ccccc2)cc1)Nc1ccccc1 2.69%
Cc1c(C(=O)Nc2cccc(Cl)c2)cn2c(nc3ccccc32)c1C#N 10.5%
Cc1cc(Cl)c2oc(C(=O)N(C)C(C)c3ccccn3)c(C)c2c1 (stereo not drawn) 1.52%
CCOCCCNC(=O)c1cc2c(=O)n3ccccc3nc2s1 -3.33%
COc1ccc(-c2csc3ncnc(N4CCN(S(=O)(=O)c5cccc(F)c5)CC4)c23)cc1 -3.81%
CN(CC(=O)NCc1cccnc1)S(=O)(=O)c1cc(Cl)ccc1Cl 4.66%
O=C(CNC(=O)C12CC3CC(CC(C3)C1)C2)OCC(=O)N1CCCCC1 9.25%
COc1ccc(C2CC(c3cccs3)=NN2c2ccccc2)cc1 (stereo not drawn) 2.04%
O=c1[nH]snc1-c1c(Cl)cccc1Cl 2.52%
O=C(NCCC1CCCCN1S(=O)(=O)c1ccccc1)C(=O)NCC1CCCO1 (stereo not drawn) 1.16%
O=C(Nc1nc2c(F)cc(F)cc2s1)C1COc2ccccc2O1 (stereo not drawn) -1.75%
Cc1ccc(NC(=O)CN2CCc3ccccc3C2)cc1 -0.397%
Cc1cc(NC(=O)COc2ccc(Cl)cc2Cl)n(CCC#N)n1 0.324%
CS(=O)(=O)c1ccc(Cl)c(NC(=O)COC(=O)c2ncc(Cl)c(Cl)c2Cl)c1 -0.161%
CCOc1ccc(-n2c(O)c(/C=N/c3ccnn3Cc3ccncc3)c3ccccc3c2=O)cc1 0.299%
O=S(=O)(NCCNS(=O)(=O)c1ccccc1)c1ccccc1 1.2%
COC(=O)c1c(-c2ccsc2)oc2ccc(-c3cc(OC)c(OC)c(OC)c3)cc12 -4.62%
COc1cc(C2C(C#N)=C(N)Oc3n[nH]c(-c4ccccn4)c32)cc(OC)c1OC (stereo not drawn) -0.727%
O=C(NCc1ccco1)c1cccn2c(=O)c3c4c(sc3nc12)CCCC4 -9.38%
COc1ccccc1N(C)S(=O)(=O)c1ccc(Cl)c(C(=O)Nc2ccncc2)c1 -1.81%
COc1cnn(-c2ccc([N+](=O)[O-])cc2)c(=O)c1Cl 9.19%
COc1ccc(-c2cc3ccc(OCc4nn[nH]n4)cc3oc2=O)cc1 -0.255%
O=C(CN1C(=O)CC(c2ccccc2)S(=O)(=O)c2ccccc21)NC1CCCC1 (stereo not drawn) 0.0598%
CCN1C(=O)/C(=c2\s/c(=C3\Sc4ccccc4N3C)c(=O)n2C)N(C)C1=S 1.12%
CCC1CCC/C1=N\NC(=O)c1ccc(Cl)cc1 (stereo not drawn) -0.716%
CS(=O)(=O)N(CC(=O)N1CCc2ccccc2C1)c1ccc(Br)cc1 0.322%
COc1ccc(Nc2nc(NCc3ccco3)nc(N/N=C/c3ccccc3Cl)n2)cc1 -0.0694%
Cc1cccc(NC(=O)c2ccc(S(=O)(=O)N(C)CC3CCCO3)cc2)c1C (stereo not drawn) -0.172%
CCCNC(=O)c1ccc(N2CCC3(CC2)CC(c2cccc(Br)c2)=NO3)c(NC(=O)c2ccco2)c1 -1.47%
O=C(Nc1ccc(OCC(=O)N2CCOCC2)cc1)c1cc(F)c(F)cc1Cl 3.93%
CCCOc1ccc(CN(CCO)CCO)cc1C(=O)OC -2.69%
O=C(Nc1cc2ccccc2oc1=O)C1CCCCC1 4.19%
Cc1occc1C(=O)N/N=C/c1ccc(-c2cccc([N+](=O)[O-])c2)o1 -1.61%
CSc1nsc(NC(=O)Nc2ccccc2)n1 1.6%
Cc1ccc2c(C)c(C(=O)N3CCN(c4ccncc4)CC3)oc2c1C 1.96%
O=C(NC1CC1)C1=C[C@H](c2coc3ccccc3c2=O)C[C@H](OCCCCO)O1 8.31%
COc1ccc(Cc2nnc(SCC(=O)N(c3ccccc3)C(C)C)n(N)c2=O)cc1 -2.45%
COc1ccc(Cc2nnc(SCC(=O)Nc3ccc(C)c(Cl)c3)[nH]c2=O)cc1 -0.239%
O=c1c(-c2ccccc2)coc2cc(O)ccc12 -0.924%
CC(=O)NC(CC(=O)Nc1cccc(S(=O)(=O)N2CCCC2)c1)c1ccccc1 (stereo not drawn) 0.238%
CCOC(=O)N1CCN(C(=O)c2ccc(S(=O)(=O)Nc3cccc(C(F)(F)F)c3)cc2)CC1 -0.937%
CCCCCCCCCCCCN1[C@@H](CC(C)=O)c2cc(F)cc(F)c2S1(=O)=O -0.304%
CN(C)S(=O)(=O)c1ccc(N2CCCC2)c(C(=O)Nc2ccc(Br)cc2F)c1 0.866%
CCOC(=O)C1=C(N)N(c2ccc(C)cc2)C2=C(C(=O)CCC2)C1c1cccs1 (stereo not drawn) 1.06%
COc1ccc(CCNC(=O)c2ccccc2OCc2ccccc2)cc1 2.59%
C[C@@H]1O[C@@H](OC[C@H]2O[C@@H](Oc3c(-c4ccc(O)cc4)oc4cc(O)cc(O)c4c3=O)[C@H](O)[C@@H](O)[C@@H]2O)[C@H](O)[C@H](O)[C@H]1O 2.8%
CC(OC(=O)CNC(=O)c1ccc(Cl)c([N+](=O)[O-])c1)C(=O)NCc1ccco1 (stereo not drawn) 5.87%
Cc1cc(C)c(C)c(S(=O)(=O)N2CCN(C(=O)c3ccc4c(=O)n5c(nc4c3)CCC5)CC2)c1C 0.31%
CC1CN(C(=S)Nc2ccc(Br)cc2Cl)CC(C)O1 (stereo not drawn) -3.05%
N#CCN(C(=O)COC(=O)C1CC2CCCC(C1)C2=O)c1ccccc1 (stereo not drawn) -5.07%
CCc1noc(C)c1C(=O)N1CCCC(N2CCN(c3ccc(F)cc3)CC2)C1 (stereo not drawn) 3.28%
COc1ccccc1C(=O)Nc1ccccc1C(=O)Nc1ccccc1 3.3%
Cc1ccc(-c2csc(NCCc3nc4cc(Cl)c(Cl)cc4n3CCOCCO)n2)cc1 3.23%
COCC1CCN(C(=O)c2ccc3oc(Cc4ccccc4)nc3c2)C1 (stereo not drawn) 1.03%
C/C(=N\NC(=O)CC(C)C)c1c(C(F)(F)F)[nH]n(-c2nc3ccccc3s2)c1=O 4.64%
COc1ccc(-n2cnc3cc(C(=O)NC4CCCC4)ccc32)cc1 -1.26%
Cc1cc(C)c(C#N)c(N2CCC(C(N)=O)CC2)n1 -1.05%
O=C(CSc1ccccn1)N1CCN(S(=O)(=O)c2ccc(Cl)cc2)CC1 -1.48%
COC(=O)c1cccc(NS(C)(=O)=O)c1 3.63%
O=C1N[C@@H](Cc2ccccc2)C(=O)N2[C@@H]3N(S(=O)(=O)c4ccc(F)cc4)c4ccccc4[C@]3(Br)C[C@@H]12 5.5%
O=C(NCC1CCCO1)c1cc2c([nH]c3ccccc32)c(-c2ccc(F)cc2)n1 (stereo not drawn) -5.32%
COc1ccc(C2CC(c3cccs3)=NN2C(=O)CCC(=O)O)cc1OC (stereo not drawn) -4.44%
CCOc1ccc(C2C(C#N)=C(N)N(N(C)C)C3=C2C(=O)CCC3)cc1 (stereo not drawn) -2.69%
